Experimental findings from PubChem BioAssay (NCI) are described below.

About 83,000 compounds went through this panel and 20% of them were active in at least one assay; those are over-represented in the sample as a whole.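 Growth was measured after 48 h exposure to one concentration of compound in 96-well plates. Values under 10 count as active.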 Unmarked numbers belong to inactive results. Active and inactive are the calls of the source.

Among the test systems are DU-145 prostate; K-562 leukemia; MALME-3M melanoma; MDA-MB-231 breast; RXF 393 renal; SF-268 CNS; SF-295 CNS; SF-539 CNS; UACC-257 melanoma; HCT-15 colon; HT29 colon; SNB-75 CNS; SNB-19 CNS; U251 CNS; PC-3 prostate; SK-MEL-5 melanoma; UACC-62 melanoma; LOX IMVI melanoma; SK-MEL-28 melanoma.
Experiment in all cases: NCI-60 one-dose screen, 48 h (100 = growth as untreated, 0 = no growth, -100 = all killed)
What all share (conditions): 10 µM unless noted

With `C[C@H](CCCC(=O)NCC#CCN1CCN(C)CC1)[C@H]1CC[C@H]2[C@@H]3CC[C@@H]4CC(=O)CC[C@]4(C)[C@H]3CC[C@]12C`, the growth was 102% in the assay on DU-145 prostate; 57.9% in the assay with K-562 leukemia; 65.7% with MALME-3M melanoma; 102% in the assay on MDA-MB-231 breast; 86.3% in the assay with RXF 393 renal; 95.5% in the assay with SF-268 CNS. The growth in the assay on SF-295 CNS is 106%; in the assay with SF-539 CNS it was 78.6%; in the assay on UACC-257 melanoma, 96.3%; in the assay with HCT-15 colon, 78.6%; in the assay with HT29 colon, 32.2%; in the assay with SNB-75 CNS it was 89.8%. Besides, the growth with SNB-19 CNS is 102%; in the assay with U251 CNS, 88%; with PC-3 prostate, 77.1%; with SK-MEL-5 melanoma, 90.7%; in the assay with UACC-62 melanoma it was 97.7%; with LOX IMVI melanoma, 86.7%. Besides, in the assay with SK-MEL-28 melanoma, the growth is 89.3%.
Take `CN1CCN(c2ccc3nc4c(nc3c2C(F)(F)F)C(=O)c2ncccc2C4=O)CC1`: the growth is -85.7% (active) in the assay on DU-145 prostate; -6.72% (active) with K-562 leukemia; -99.2% (active) in the assay on MALME-3M melanoma; -5.99% (active) with MDA-MB-231 breast; 38.4% in the assay on RXF 393 renal; 1.96% (active) in the assay with SF-268 CNS. In addition, the growth in the assay on SF-295 CNS is -61.6% (active); in the assay with SF-539 CNS, -52.4% (active); in the assay on UACC-257 melanoma, -82.3% (active); in the assay with HCT-15 colon it was -47.5% (active); in the assay with HT29 colon, -55.5% (active); with SNB-75 CNS it was 5.3% (active). Further, the growth with SNB-19 CNS was 17.9%; with U251 CNS, 0.911% (active); in the assay with PC-3 prostate, 8.01% (active); in the assay on SK-MEL-5 melanoma it was -99.7% (active); in the assay on UACC-62 melanoma it was -82.5% (active); in the assay with LOX IMVI melanoma, -50.1% (active). Also, the growth in the assay on SK-MEL-28 melanoma was 5.49% (active).
For `Ic1ccccc1I`, the growth in the assay on DU-145 prostate is 116%; in the assay with K-562 leukemia, 103%; with MALME-3M melanoma, 131%; in the assay on MDA-MB-231 breast it was 111%; in the assay with RXF 393 renal, 100%; in the assay with SF-268 CNS, 111%. In addition, the growth in the assay on SF-295 CNS was 106%; with SF-539 CNS, 104%; with UACC-257 melanoma, 88.3%; in the assay on HCT-15 colon it was 99.8%; in the assay on HT29 colon, 107%; in the assay on SNB-75 CNS it was 88.3%. Also, the growth in the assay with SNB-19 CNS is 103%; with U251 CNS it was 99%; in the assay on PC-3 prostate it was 99.7%; in the assay with SK-MEL-5 melanoma, 102%; with UACC-62 melanoma it was 97.3%; in the assay on LOX IMVI melanoma it was 102%. The growth in the assay on SK-MEL-28 melanoma is 108%.
Regarding `CC1(C)CC[C@]23CC[C@]4(C)[C@H](CC[C@@H]5[C@@]6(C)C/C(=C/c7ccncc7)C(=O)C(C)(C)[C@@H]6CC[C@]54C)[C@H]2[C@H]1OC3`, the growth in the assay with DU-145 prostate was 82.1%; in the assay with K-562 leukemia it was 69.9%; in the assay on MALME-3M melanoma, 87.9%; in the assay with MDA-MB-231 breast, 65.5%; in the assay on RXF 393 renal it was 88.4%; in the assay with SF-268 CNS it was 78.1%. The growth in the assay with SF-295 CNS is 90.9%; in the assay with SF-539 CNS it was 58.7%; in the assay on UACC-257 melanoma, 85.5%; in the assay with HCT-15 colon, 73.4%; with HT29 colon it was 43.9%; in the assay on SNB-75 CNS it was 61.4%. Moreover, the growth is 83.4% in the assay on SNB-19 CNS; 51% with PC-3 prostate; 78.8% in the assay with SK-MEL-5 melanoma; 90.5% with UACC-62 melanoma; 73.1% in the assay on LOX IMVI melanoma; 76% in the assay on SK-MEL-28 melanoma.
With `Cc1ccc(-c2csc(NC(=O)c3ccccc3CN3C(=O)c4ccccc4C3=O)n2)cc1`, the growth with DU-145 prostate was 96.5%; in the assay with K-562 leukemia, 100%; in the assay with MALME-3M melanoma, 93.7%; with MDA-MB-231 breast, 93.2%; in the assay with RXF 393 renal, 89.8%; in the assay on SF-268 CNS, 86.6%. Besides, the growth is 95.6% in the assay on SF-295 CNS; 98.4% with SF-539 CNS; 92.4% in the assay with UACC-257 melanoma; 90.8% in the assay on HCT-15 colon; 97.1% with HT29 colon; 87.3% in the assay with SNB-75 CNS. For the same compound, the growth in the assay on SNB-19 CNS was 91.8%; with PC-3 prostate, 91.9%; with SK-MEL-5 melanoma, 95.5%; in the assay with UACC-62 melanoma, 76.6%; in the assay on LOX IMVI melanoma it was 99.3%; in the assay on SK-MEL-28 melanoma it was 99.9%.
Turning to `COc1ccc2c(c1)/C(=N/c1n[nH]c(=S)s1)C(=O)N2`, the growth in the assay on DU-145 prostate was 107%; in the assay with K-562 leukemia, 82.9%; in the assay with MALME-3M melanoma, 104%; with MDA-MB-231 breast, 87.8%; with RXF 393 renal, 113%; in the assay on SF-268 CNS, 98.8%. Besides, the growth is 106% in the assay with SF-295 CNS; 87.4% in the assay on SF-539 CNS; 96.5% in the assay on UACC-257 melanoma; 104% with HCT-15 colon; 105% with HT29 colon; 75.4% in the assay with SNB-75 CNS. Further, the growth is 93.8% with U251 CNS; 91.2% in the assay on PC-3 prostate; 91.2% in the assay with SK-MEL-5 melanoma; 94.8% in the assay with UACC-62 melanoma; 95.8% with LOX IMVI melanoma; 107% with SK-MEL-28 melanoma.
`C=C1C(=O)O[C@H]2[C@H]1CC/C(CNC(=O)c1c[nH]c3ccc(F)cc13)=C\CC[C@@]1(C)O[C@@H]21`: the growth in the assay on DU-145 prostate is -58.5% (active); in the assay on K-562 leukemia it was -19.3% (active); in the assay with MALME-3M melanoma, -2.58% (active); with MDA-MB-231 breast, 11.7%; in the assay on RXF 393 renal it was -84.9% (active); in the assay with SF-268 CNS, 42.8%. The growth is 67.7% with SF-295 CNS; -42.6% (active) in the assay with SF-539 CNS; -68.4% (active) with UACC-257 melanoma; -69.6% (active) with HCT-15 colon; -59.5% (active) in the assay with HT29 colon; 45% with SNB-75 CNS. The growth in the assay on SNB-19 CNS is 61.3%; in the assay with PC-3 prostate, 31.8%; in the assay with SK-MEL-5 melanoma, 61.4%; in the assay with UACC-62 melanoma, -37.3% (active); with LOX IMVI melanoma, -88.4% (active); in the assay with SK-MEL-28 melanoma, -24.3% (active).
`CCN1C(=O)N(CC)C2Nn3c(s/c(=C\c4ccccc4Br)c3=O)=NC21` (stereo not drawn): the growth in the assay on DU-145 prostate is 13.6%; in the assay with K-562 leukemia, 10.7%; with MALME-3M melanoma it was 59.5%; with MDA-MB-231 breast, 19.7%; with RXF 393 renal it was 28.4%; in the assay on SF-268 CNS, 50.1%. Besides, the growth in the assay with SF-295 CNS is 25.2%; with SF-539 CNS, -20.1% (active); with UACC-257 melanoma, 46.1%; in the assay on HCT-15 colon it was 18.6%; with HT29 colon, 4.78% (active); with SNB-75 CNS, -1.27% (active). The growth in the assay with SNB-19 CNS was 26.6%; in the assay with U251 CNS, 4.95% (active); in the assay on PC-3 prostate it was 32.1%; with SK-MEL-5 melanoma, 13%; with UACC-62 melanoma, 22.8%; with LOX IMVI melanoma, 20.9%. The growth in the assay on SK-MEL-28 melanoma is 42.1%.
